# HTR1E antagonist: 5-HT1E (human) receptor antagonism | P28566 | 65,000 compounds, 0.99% hits | inhibition, % at 6 µM | CHO 5-HT1E Ga15 NFAT-bla reporter, FRET, antagonist;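 active = inhibition above a set limit, the mean inhibition across every tested compound plus 3 SD, cut at about 29% in these data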;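 note: signal is the 460 over 535 nm emission ratio of beta-lactamase substrate; 0% = agonist plus DMSO wells and 100% = wells without agonist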
# Target sequence (P28566 whole entry, looked up): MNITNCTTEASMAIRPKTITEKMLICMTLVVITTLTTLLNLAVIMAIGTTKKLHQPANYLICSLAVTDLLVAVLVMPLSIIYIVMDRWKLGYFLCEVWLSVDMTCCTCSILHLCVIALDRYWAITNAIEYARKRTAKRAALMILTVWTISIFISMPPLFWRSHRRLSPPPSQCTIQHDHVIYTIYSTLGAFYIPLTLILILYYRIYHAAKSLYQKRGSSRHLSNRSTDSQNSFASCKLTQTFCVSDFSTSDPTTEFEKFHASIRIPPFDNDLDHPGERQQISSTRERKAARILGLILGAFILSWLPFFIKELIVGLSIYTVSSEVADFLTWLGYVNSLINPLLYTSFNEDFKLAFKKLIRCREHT
# HTR1A agonist: agonists of human 5-HT1a serotonin receptor | P08908 | CHO 5-HT1a Ga15 NFAT-bla reporter, FRET ratio; 0% basal, 100% maximal reference agonist | activation, % at 10 µM | 65,000 compounds, 0.56% hits | AID 567;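 active = activation above the screen-wide mean activation plus 3 SD, cut at about 19% in these data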;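 note: 0% = DMSO wells and 100% = 5-CT at EC100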
# mHtt clearance: mutant huntingtin protein clearance; HeLa Exon1htt(103Q)mCFP, aggregate imaging; zero = plate's median compound well; inhibition, % at 1.5 µM; 47,000 compounds, 0.42% hits; AID 853;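 active = inhibition of aggregate fluorescence above about 70%, also judged a hit by eye on the cell image, limit read from the data, passing the limit was not always enough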;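 note: cells exposed to compound for three days before fixation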
# 5HT1E ag: activates the human 5-HT1E serotonin receptor; P28566; CHO 5-HT1E Ga15 NFAT-bla reporter, FRET; 0% DMSO wells, 100% control agonist wells; activation, % at 6 µM; 65,000 compounds, 0.69% hits; AID 574;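 active = activation above a set limit, the screen-wide mean activation plus 3 SD, cut at about 8.5% in these data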;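 note: 100% = positive control agonist at 1 µM giving full maximal response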
# 5-HT1A blocker: blocks the human serotonin 5-HT1a receptor | CHO 5-HT1a Ga15 NFAT-bla reporter, antagonist mode | P08908 | inhibition, % at 10 µM | 62,000 compounds, 0.68% hits;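 active = inhibition above the mean of all tested compounds plus 3 SD, cut at about 43% in these data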;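 note: receptor stimulated by 5-CT agonist at 100 nM near EC80; beta-lactamase reporter measured by ratiometric fluorescence of a cleavable substrate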
# The depositor's hits bear a star; . = not tested or not shown. Rows were chosen to be rich in hits. Some 2.3% of all compounds tested hit in one or more screens of this group.
SMILES,HTR1E antagonist,HTR1A agonist,mHtt clearance,5HT1E ag,5-HT1A blocker
CCOc1ccc(NC(=O)C2=C(C)C(=O)OC23CCC(C)CC3)cc1 (stereo unspecified),.,.,-10,.,.
CCn1c2ccccc2c2nnc(SCc3ccc(C(=O)OC)o3)nc21,28,-1,-14,1,1
COC(=O)C(C)Sc1nc2c(c(=O)n1-c1ccccc1)SCC2 (stereo unspecified),5,36*,.,-1,-10
CCOC(=O)C1=C(c2ccccc2)O/C(=C(\C(=O)OC)C(F)(F)F)S1,.,.,13,.,.
CNC(=O)c1cc2c(=O)n3cccc(C)c3nc2n1C,2,-3,.,-1,-6
CCOC(=O)C(C)c1nn(C)c(=O)c2ccccc12 (stereo unspecified),4,0,40,0,1
CCN1C(=O)c2ccccc2S(=O)c2ccc(C(=O)NCCCN3CCCC3=O)cc21 (stereo unspecified),30*,0,.,-1,9
CC1CCOC2(O1)C(=O)N(CN1CCN(c3ccccc3F)CC1)c1ccccc12 (stereo unspecified),-8,2,.,14*,-6
Cc1cccc(OCC(=O)Nc2cc(C)ccc2O)c1,-3,8,85*,0,-8
Cc1cc(Oc2ccc(-c3ccccc3)cc2)n2ncnc2n1,34*,-3,.,0,46*
CCC(NC(=O)NCc1cccnc1)(C(F)(F)F)C(F)(F)F,7,5,26,0,7
CCN(CC)CCn1c(NCc2ccc(OC)cc2)nc2ccccc21,-1,1,86*,-2,9
O=C(Cc1cccs1)NCc1ccco1,2,-3,.,0,3
O=C(CSc1nnnn1-c1cccc2c1CCCC2)N1CCCCC1,.,.,11,.,.
CCc1ccc(C2CC(c3ccc(C)cc3)n3nc(N)nc3N2)cc1 (stereo unspecified),2,1,.,0,-8
Cc1cc2ncn(S(=O)(=O)N3CCCCC3)c2cc1C,-7,-5,.,0,-7
COC(=O)Cc1c[nH]c2ccc(OCC(O)CNC(C)C)cc12 (stereo unspecified),4,-2,.,-2,0
CN1CCN(C2=C(Cl)C(=O)N(Cc3ccccc3)C2=O)CC1,5,0,9,17*,3
COc1ccc(-c2c3c([nH]c(=S)c2C#N)CCC3)cc1,-6,1,71*,0,.
Cc1ccc(-c2noc(CSc3nnc(CCc4ccccc4)n3-c3ccccc3)n2)cc1,.,.,0,.,.
CC(=O)NCCN=Cc1sc2ccccc2c1O,-3,49*,15,0,-1
CCn1c(SCc2ccc(C(=O)OC)o2)nc2sc3c(c2c1=O)CCCC3,-11,-2,36,9.3*,6
CCCc1nc2ccccc2c2nc(N)nn12,34*,-3,.,1,-5
Cc1cccc(OCc2nc(C#N)c(NCc3ccc4c(c3)OCO4)o2)c1,6,-1,.,0,43*
c1ccc(Cn2c(CNc3nc4ccccc4n3CCN3CCOCC3)nc3ccccc32)cc1,15,1,-4,0,20
SMILES,HTR1E antagonist,HTR1A agonist,mHtt clearance,5HT1E ag,5-HT1A blocker
CC1(C)CC(=O)C(C=Nc2ccc3c(c2)OCO3)=C(O)C1,31*,-2,.,0,17
COc1ccc(NC(C)=O)c2nc(C)c(C)nc12,30*,0,-18,0,5
CCCn1c2ccccc2c2nnc(SCC(=O)OC)nc21,30*,2,-3,-2,22
CCCCC(=O)Nc1cccc(NC(=O)CC)c1,-35,-2,-29,0,-4
Cc1c(N=C2NC(=O)C(CC(=O)Nc3ccc(Cl)cc3)S2)c(=O)n(-c2ccccc2)n1C (stereo unspecified),-10,-1,70*,0,0
COC(=O)c1sc(NC(=O)c2cnccn2)c(C(=O)OC)c1C,0,-4,.,-1,-4
O=C(c1cnc2sccn2c1=O)N(Cc1ccccc1)c1ccccn1,-6,27*,.,0,-6
O=C(NC(=O)N1CCN(c2ccccc2F)CC1)c1ccccc1,11,17,28,18*,5
CCOC(=O)CCc1nn(C)c(=O)c2ccccc12,40*,1,.,0,-4
O=C(Nc1ccc2c(c1)OCO2)c1cccc2c1C(=O)N(Cc1cccnc1)C2,1,-1,.,1,-10
COc1cc(C(=O)NCc2nnc(SCC(=O)N3CCc4ccccc43)o2)cc(OC)c1OC,-5,1,.,0,2
c1ccc(CNC2=NCCCCC2)cc1,4,-2,.,13*,10
Cc1cc(NC(=O)c2ccc(NC(=O)C(C)Oc3ccccc3)cc2)no1 (stereo unspecified),-2,1,.,0,-6
O=C(Cc1ccc(-n2cccc2)cc1)NCc1cccs1,51*,-3,-233,0,36
Cn1c(=O)oc2cc(S(=O)(=O)N3CCN(c4ccccn4)CC3)ccc21,-13,35*,.,1,-1
Cc1ccccc1Cn1nc(C)c(NC(=O)c2noc3c2CC(C(C)(C)C)CC3)c1C (stereo unspecified),0,4,26,1,-10
CC(C)OC(=O)CSc1nc(-c2ccc(F)cc2)cc(C(F)(F)F)n1,.,.,38,.,.
N#Cc1cccc(NC(=O)NCCc2c[nH]c3ccccc23)c1,-3,-1,.,1,9
CN(C)CCCN1C(=O)C(=O)/C(=C(/O)c2ccc(S(=O)(=O)N(C)C)cc2)C1c1ccncc1 (stereo unspecified),-8,1,.,-1,-1
CC1=C(C(=O)OCC(C)C)C(c2ccc(F)cc2)NC(=O)N1 (stereo unspecified),3,-1,.,1,8
COc1ccc(C2(O)CCN(CCCCOc3ccccc3)CC2)cc1,4,-1,31,0,67*
CC1Oc2ccccc2N(CC(=O)N2CCc3ccccc32)C1=O (stereo unspecified),-4,-5,-8,0,5
COc1ccc(-c2cnnn2-c2ccc(NC(=O)c3ccco3)cc2)cc1OC,47*,1,.,0,7
Cn1c2ccccc2c2nnc(SCN3C(=O)c4ccccc4C3=O)nc21,6,1,.,-1,-8
CCc1ccccc1NS(=O)(=O)c1ccc2[nH]cc(C(=O)NCC3CCCO3)c(=O)c2c1 (stereo unspecified),1,-3,94*,0,-8
SMILES,HTR1E antagonist,HTR1A agonist,mHtt clearance,5HT1E ag,5-HT1A blocker
COc1ccc(CC(=O)Nc2c3c(nn2-c2cccc(C)c2C)CS(=O)C3)cc1 (stereo unspecified),0,1,27,19*,0
CCOC(=O)CS(=O)(=O)c1nc(-c2ccccc2)cc(C(F)(F)F)n1,108*,-7,-18,5,105*
NC(=O)CN1CCN(c2ccccc2F)CC1,7,-3,.,0,-3
Cc1cc(/C=N/n2cnnc2)c(C)n1-c1cc(Cl)ccc1Cl,40*,-5,.,-1,52*
COc1ccc2nc3sc(C(=O)N4CCN(C)CC4)cc3cc2c1,1,0,.,25*,-9
O=S(=O)(/C=C/c1ccccc1)Nc1ccc2c(c1)OCO2,11,1,.,0,.
O=C1N(CN2CCN(c3cccc(Cl)c3)CC2)c2ccccc2C12OCCCO2,7,2,.,24*,10
CCOc1cc(N2CCOCC2)c(OCC)cc1NC(=O)c1cc(-c2ccco2)nc2ccccc12,50*,2,.,0,27
Cc1ccc(C(=O)OCC(=O)NCc2ccco2)cc1,.,.,31,.,.

# Screens (PubChem BioAssay)
